Each structure is given as a SMILES string. The source made the active and inactive calls. Rule for the calls: active = hit-call score of the fitted dose curve at least 0.9, where 1 is the maximum; inactive = score below 0.9.

This is an account of results in PubChem BioAssay (EPA / NIEHS).

This experiment can be described thus: APR_HepG2_NuclearSize_1hr: Apredica 1-hour HepG2 Assay for Nuclear Size (AID 2282670). The following applies: high-content imaging, actives raise or lower the signal. The method, then:
APR_HepG2_1hr is a cell-based, multiplexed-readout assay that uses HepG2, a human liver cell line, with measurements taken at 1 hour after chemical dosing in a 384-well plate.APR_HepG2_NuclearSize_1hr is one of 10 assay component(s) measured or calculated from the APR_HepG2_1hr assay. It is designed to make measurements of cell phenotype, a form of morphology reporter, as detected with fluorescence intensity signals by HCS Fluorescent Imaging technology.Data from the assay component APR_HepG2_NuclearSize_1hr was analyzed into 1 assay endpoint. This assay endpoint, APR_HepG2_NuclearSize_1hr, was analyzed with bidirectional fitting relative to DMSO as the negative control and baseline of activity. Using a type of morphology reporter, measures of all nuclear dna for gain or loss-of-signal activity can be used to understand the signaling at the nuclear-level. Furthermore, this assay endpoint can be referred to as a primary readout, because this assay has produced multiple assay endpoints where this one serves a signaling function. To generalize the intended target to other relatable targets, this assay endpoint is annotated to the cell morphology intended target family, where the subfamily is organelle conformation.
Cells were treated with dimethyl sulfoxide (DMSO) as a solvent control at a final concentration of 0.5% v/v or with compounds in DMSO with a resulting final DMSO concentration of 0.5% v/v. Compound treatment was done at concentrations of 0.39, 0.78, 1.56, 3.12, 6.24, 12.5, 25, 50, 100, and 200 uM in duplicate on each plate. Cells were treated with compounds for 1, 24, or 72 hr. Carbonyl […] m-chloro-phenylhydrazone (CCCP) and taxol were used as positive controls for mitochondrial function and cytoskeletal stability, respectively; DMSO served as the negative control for this experiment. Cells were fixed by the direct addition of 50 uL formaldehyde in Hank's Balanced Salt Solution (HBSS) to a final concentration of 3.7%. After incubation in the fixation medium for 30 min at room temperature (293-298 K), cells were rinsed twice with HBSS and treated with cell permeabilization buffer (16 uL of 0.5% Triton X-100) for 10 min at room temperature (293-298 K) before labeling. For mitochondrial membrane potential and mitochondrial measurements, pre-fixed cells were incubated with 50 uL of MitoTracker Red CMXRos (Invitrogen) at a concentration of 250 nM for 30 min before fixation. In the remaining cases, post-fixed cells were labeled by incubation with a multiplexed mixture of primary antibodies in HBSS for 60 min at room temperature (293-298 K) to detect immunoreactivity of c-Jun (1:500), phospho-histone H3 (1:100), phospho-histone H2A.x (1:200), p53 (1:400), alpha-tubulin (1:200) and Hoechst 33342 (2 ug/mL). Cells were labeled for multiplexed imaging on two separate plates: a) Hoechst 33342, MitoTracker Red, phospho-histone H3, and alpha-tubulin, and b) Hoechst 33342, phospho-histone H2A.x, and c-Jun. A final rinse with HBSS (50 uL) was performed before analysis. The primary and secondary antibodies for the proteins were phospho-histone H3 (rabbit anti-phospho-histone H3 and FITC-donkey anti-rabbit IgG), phospho-histone H2A.x (mouse anti-phospho-histone H2A.x and FITC-donkey anti-mouse IgG), c-Jun (rabbit anti-phospho-c-Jun and Cy3-donkey anti-rabbit IgG), p53 (sheep anti-p53 and Cy5-donkey anti-sheep IgG), alpha-tubulin (mouse anti-alpha-tubulin and Cy5-donkey anti-mouse IgG). These antibodies are available as the CellCiphr HepG2 assay kit (Millipore).Digital images of each well were captured using a Cellomics ArrayScan VTI (Thermo Scientific Cellomics) (0.8 NA objective, 0.63x optical coupler, and XF-93 filter set) at 20x magnification. The images were acquired using the autofocus feature of the ArrayScan instrument, which entails the following steps. First, the camera focuses on channel 1 (Hoechst 33342), where nuclei are identified. Second, a Z offset of 1 um is used for capturing mitochondria (MitoTracker Red). […]
With `COC(=O)c1ccccc1C(=O)OC`, the call was inactive. Then `Cc1ccc(-c2c(Cl)nc(C#N)n2S(=O)(=O)N(C)C)cc1`, with “inactive”.

Turning to `COc1nc(C)nc(NC(=O)NS(=O)(=O)c2ccccc2CCC(F)(F)F)n1`, the molecule was classed as inactive. Then `COc1nc(NC(C)C)nc(NC(C)C)n1`, with “inactive”; and `CCCC1COC(Cn2cncn2)(c2ccc(Cl)cc2Cl)O1` (stereo not given), with “inactive”. `O=C(Nc1ccccc1)Nc1ccnc(Cl)c1`: the result was inactive. Then `COc1cnc(OC)n2nc(NS(=O)(=O)c3c(OCC(F)F)cccc3C(F)(F)F)nc12`, with “inactive”. Then `CS/C(C)=N/OC(=O)N(C)SN(C)C(=O)O/N=C(\C)SC`, with “inactive”; and `C#CCOS(=O)OC1CCCCC1Oc1ccc(C(C)(C)C)cc1` (stereo not given), with “inactive”. For `CCCCOC(=O)c1ccccc1C(=O)OCCCC`, the result was inactive. Then `COC(=O)C(C)Oc1ccc(Oc2ccc(Cl)cc2Cl)cc1` (stereo not given), with “inactive”; and `COC(=O)N(OC)c1ccccc1COc1ccn(-c2ccc(Cl)cc2)n1`, with “inactive”; and `COc1nc(C)nc(NC(=O)NS(=O)(=O)c2ccccc2Cl)n1`, with “inactive”. For the molecule `CCOc1cc(Oc2ccc(C(F)(F)F)cc2Cl)ccc1[N+](=O)[O-]`, the molecule was classed as inactive.

On to `CCON=C(CC)C1=C(O)CC(c2c(C)cc(C)cc2C)CC1=O` (stereo not given), for which the call was inactive. Then `CCOP(=S)(OCC)SCn1c(=O)oc2cc(Cl)ccc21`, with “inactive”. Then `CC(Oc1ccc(Cl)cc1Cl)C(=O)O` (stereo not given), with “inactive”; and `Cc1cc(Cl)ccc1OCC(=O)O`, with “inactive”; and `C=CCC1=C(C)[C@@H](OC(=O)[C@@H]2[C@@H](C=C(C)C)C2(C)C)CC1=O`, with “inactive”. In the case of `N#CC(CCc1ccc(Cl)cc1)(Cn1cncn1)c1ccccc1` (stereo not given), the call was inactive.

For `CCc1nn(C)c(C(=O)NCc2ccc(C(C)(C)C)cc2)c1Cl`, the outcome was inactive. Then `Fc1ccc(Oc2ccnc3cc(Cl)cc(Cl)c23)cc1`, with “inactive”. Then `CCOC(=O)CC(SP(=S)(OC)OC)C(=O)OCC` (stereo not given), with “inactive”; and `COC(=O)C=C(C)OP(=O)(OC)OC`, with “inactive”. Then `Cc1c(F)c(F)c(COC(=O)C2C(/C=C(\Cl)C(F)(F)F)C2(C)C)c(F)c1F` (stereo not given), with “inactive”; and `CC(C)Oc1cc(-n2nc(C(C)(C)C)oc2=O)c(Cl)cc1Cl`, with “inactive”. For the molecule `CON(C)C(=O)Nc1ccc(Cl)c(Cl)c1`, the result was inactive.

As for `CNC(=O)ON=CC(C)(C)SC`, the molecule was classed as inactive.

`COc1ccc(C(c2ccc(OC)cc2)C(Cl)(Cl)Cl)cc1`: the molecule was classed as inactive. Then `C=CC1(C)OC(=O)N(c2cc(Cl)cc(Cl)c2)C1=O` (stereo not given), with “inactive”; and `Oc1ccccc1-c1ccccc1`, with “inactive”; and `CC(C)(C)c1ccc(CSc2cnn(C(C)(C)C)c(=O)c2Cl)cc1`, with “inactive”. As to `OC(c1ccc(Cl)cc1)(c1cncnc1)c1ccccc1Cl` (stereo not given), the molecule was called inactive.

On to `CCOC(=O)C(Cl)Cc1cc(-n2nc(C)n(C(F)F)c2=O)c(F)cc1Cl` (stereo not given), for which the molecule was classed as inactive. Then `N#Cc1cc(Br)c(O)c(Br)c1`, with “inactive”; and `CN(C)C(=S)SSC(=S)N(C)C`, with “inactive”. Then `CC(C)C1(C)N=C(c2nc3ccccc3cc2C(=O)O)NC1=O` (stereo not given), with “inactive”. Consider `CC1=C(C(=O)Nc2ccccc2)SCCO1`, for which the result was inactive. Then `CC1COC(Cn2cncn2)(c2ccc(Oc3ccc(Cl)cc3)cc2Cl)O1` (stereo not given), with “inactive”. Then `CCCCC(CC)COC(=O)c1ccccc1C(=O)OCC(CC)CCCC` (stereo not given), with “inactive”.
